Experimental findings from PubChem BioAssay (EPA / NIEHS) are described below.

Inconclusive results are not listed. The source holds several records for some structures; these can differ, active in one and inactive in another. The source made the active and inactive calls. The calls were made as follows, unless noted: active = hit-call score of the fitted dose curve at least 0.9, where 1 is the maximum; inactive = score below 0.9.

Read-out in experiment [1]: Interleukin-8 (IL8), CXCL8 (gene 3576)
Nature of the experiment: BSK_3C_IL8: BioMAP Diversity Plus: 3C Assay for Interleukin-8 (IL8) Biomarker Activity (AID 2283020). The note with it: primary human endothelial cells (HUVEC); actives raise or lower the signal. In outline:
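Using DMSO-treated wells as the baseline, bidirectional curve fitting was applied to ELISA-measured IL-8 from human umbilical vein endothelial cultures sampled 24 h after compound addition.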

Read-out in experiment [2]: Monokine induced gamma interferon (MIG), CXCL9 (gene 4283)
Nature of the experiment: BSK_3C_MIG: BioMAP Diversity Plus: 3C Assay for Monokine induced gamma interferon (MIG) Biomarker Activity (AID 2283021).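 As to AC50: MIG protein level measured by immunoassay in the treated endothelial cultures.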 The note with it: primary human endothelial cells (HUVEC); actives raise or lower the signal. In outline:
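ELISA-measured MIG in dosed HUVEC 3C cultures at 24 h, analysed by bidirectional fitting with DMSO defining baseline activity.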

Experiment [3] has as its target human Vitamin D Receptor (VDR), VDR (gene 7421) (UniProt P11473). As to the kind of experiment: ATG_VDR_TRANS: Attagene TRANS-FACTORIAL HepG2 Assay for human Vitamin D Receptor (VDR) (AID 2283022; active = hit-call score of the fitted dose curve at least 0.9, where 1 is the maximum). A digest of the protocol: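 RT-PCR/capillary electrophoresis read-out of reporter mRNA induction in transiently transfected HepG2; 24 h dosing; chimeric NR-Gal4 (TRANS format); gain-of-signal fit against DMSO baseline.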

The nature of experiment [4]: BSK_3C_SRB: Viability Assessment in the BioMAP Diversity Plus: 3C Assay (AID 2283023).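 Also: fitted both ways against DMSO so a hit may be signal rise or drop.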 The note with it: primary human endothelial cells (HUVEC). A digest of the protocol: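 HUVEC, 24 h post-dose; 10% TCA fix, 0.1% SRB stain, A560 nm. Bidirectional curve fit vs DMSO negative control.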
Read-out in experiment [5]: Matrix Metallopeptidase 1 (MMP1), MMP1 (gene 4312)
As to the kind of experiment: BSK_BE3C_MMP1: BioMAP Diversity Plus: BE3C Assay for Matrix Metallopeptidase 1 (MMP1) Biomarker Activity (AID 2283024). The note with it: primary human bronchial epithelial cells; actives raise or lower the signal. A digest of the protocol:
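In this multiplexed primary-cell system, human bronchial epithelium received chemicals for 24 h before an ELISA for MMP1. Values reflect bidirectional fits normalised to the DMSO baseline.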

The nature of experiment [6]: BSK_3C_Vis: BioMAP Diversity Plus: 3C Assay for Morphology Visualization (AID 2283025).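 Also: fitted both ways so gain or loss versus DMSO counts.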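 As to AC50: light microscopy image of cell morphology used as background control.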 The note with it: primary human endothelial cells (HUVEC). A digest of the protocol: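 Light-microscopy morphology readout, 24 h exposure, human primary umbilical vein endothelium; analysed relative to DMSO with bidirectional fitting.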
Read-out in experiment [7]: Pselectin, SELP (gene 6403)
Nature of the experiment: BSK_4H_Pselectin: BioMAP Diversity Plus: 4H Assay for Pselectin Biomarker Activity (AID 2283026). The note with it: primary human endothelial cells (HUVEC); actives raise or lower the signal. A digest of the protocol:
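Bidirectional fits against DMSO gave the endpoint. Cells: primary human umbilical vein endothelium, chemical-treated for 24 h before ELISA detection of P-selectin.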

A short description of experiment [8]: BSK_4H_SRB: Viability Assessment in the BioMAP Diversity Plus: 4H Assay (AID 2283027).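 Also: cells exposed to compound for 24 h before staining.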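 As to AC50: curves fitted both ways versus DMSO so AC50 may be loss or gain.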 The note with it: primary human endothelial cells (HUVEC). A digest of the protocol: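 HUVEC, 24 h post-dose; 10% TCA fix, 0.1% SRB stain, A560 nm. Total protein = overt cytotoxicity, parallel to biomarker read. Bidirectional fit vs DMSO baseline.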
Experiment [9] can be described thus: BSK_BE3C_SRB: Viability Assessment in the BioMAP Diversity Plus: BE3C Assay (AID 2283028).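 As to AC50: fitted both ways so AC50 may mark signal gain or loss versus DMSO.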 The note with it: primary human bronchial epithelial cells. A digest of the protocol: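 Primary human bronchial epithelium; chemical dosing, 24 h; 10% TCA fix, 0.1% SRB stain, A560; bidirectional fit vs DMSO baseline.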
Read-out in experiment [10]: Thrombomodulin, THBD (gene 7056)
As to the kind of experiment: BSK_3C_Thrombomodulin: BioMAP Diversity Plus: 3C Assay for Thrombomodulin Biomarker Activity (AID 2283029). The note with it: primary human endothelial cells (HUVEC); actives raise or lower the signal. A digest of the protocol: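 In a multiplexed primary-cell system, human umbilical vein endothelium received chemical and was assayed 24 h later for thrombomodulin by ELISA. Parallel cultures were SRB-stained (0.1% SRB after 10% TCA fixation, read at 560 nm) to flag cytotoxicity.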

Read-out in experiment [11]: Urokinase-type plasminogen activator receptor (uPAR), PLAUR (gene 5329)
Nature of the experiment: BSK_4H_uPAR: BioMAP Diversity Plus: 4H Assay for Urokinase-type plasminogen activator receptor (uPAR) Biomarker Activity (AID 2283030). The note with it: primary human endothelial cells (HUVEC); actives raise or lower the signal. A digest of the protocol: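 HUVEC, 24 h post-dose; uPAR by ELISA; bidirectional fit vs DMSO baseline.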

Read-out in experiment [12]: Vascular endothelial growth factor receptor 2 (Homo sapiens) (UniProt P35968)
As to the kind of experiment: BSK_4H_VEGFRII: BioMAP Diversity Plus: 4H Assay for Vascular endothelial growth factor receptor 2 (VEGFR2) Biomarker Activity (AID 2283031).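 As to AC50: cell-surface VEGFR2 protein level quantified by ELISA.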 The note with it: primary human endothelial cells (HUVEC); actives raise or lower the signal. In outline:
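HUVEC (human primary), 4H system; 24 h post-dose; VEGFRII by ELISA; bidirectional curve fit vs DMSO baseline; gain or loss of signal scored.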

Read-out in experiment [13]: Human Leukocyte Antigen - DR isotype (HLADR), HLA-DRA (gene 3122)
As to the kind of experiment: BSK_BE3C_HLADR: BioMAP Diversity Plus: BE3C Assay for Human Leukocyte Antigen - DR isotype (HLADR) Biomarker Activity (AID 2283032). The note with it: primary human bronchial epithelial cells; actives raise or lower the signal. In outline: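 BioMAP BE3C format: human bronchial epithelium, 24 h compound treatment, ELISA detection of HLA-DR, with bidirectional analysis relative to DMSO.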

Read-out in experiment [14]: Vascular cell adhesion molecule 1 (VCAM1), VCAM1 (gene 7412)
As to the kind of experiment: BSK_4H_VCAM1: BioMAP Diversity Plus: 4H Assay for Vascular cell adhesion molecule 1 (VCAM1) Biomarker Activity (AID 2283033).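 As to outcome: cell-surface VCAM-1 protein measured by ELISA.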 The note with it: primary human endothelial cells (HUVEC); actives raise or lower the signal. In outline:
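In this human endothelial (HUVEC) system, biomarker ELISA was run 24 h after compound addition, and total protein in parallel wells was assessed by SRB at 560 nm; DMSO served as negative control.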

Read-out in experiment [15]: Interferon-gamma inducible Protein 10 (IP10), CXCL10 (gene 3627)
As to the kind of experiment: BSK_BE3C_IP10: BioMAP Diversity Plus: BE3C Assay for Interferon-gamma inducible Protein 10 (IP10) Biomarker Activity (AID 2283034). The note with it: primary human bronchial epithelial cells; actives raise or lower the signal. A digest of the protocol: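 BE3C cells (human bronchial epithelial, primary); 24 h exposure; ELISA for IP-10; DMSO-referenced bidirectional fit.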

Read-out in experiment [16]: Monokine induced gamma interferon (MIG), CXCL9 (gene 4283)
Nature of the experiment: BSK_BE3C_MIG: BioMAP Diversity Plus: BE3C Assay for Monokine induced gamma interferon (MIG) Biomarker Activity (AID 2283035). The note with it: primary human bronchial epithelial cells; actives raise or lower the signal. In outline: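 Dose cells (human primary bronchial epithelial), incubate 24 h, quantify MIG by ELISA, then fit concentration–response in both directions relative to DMSO control.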

Read-out in experiment [17]: Transforming growth factor beta 1 (TGFb1), TGFB1 (gene 7040)
Nature of the experiment: BSK_BE3C_TGFb1: BioMAP Diversity Plus: BE3C Assay for Transforming growth factor beta 1 (TGFb1) Biomarker Activity (AID 2283036;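 as to outcome: TGF-b1 protein level measured by ELISA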). The note with it: primary human bronchial epithelial cells; actives raise or lower the signal. A digest of the protocol:
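TGF-b1 measured via ELISA, 24 h after chemical dosing of human bronchial epithelial cells (BE3C). Overt cytotoxicity assessed in parallel by SRB (0.1%, TCA-fixed, 560 nm); analysis bidirectional relative to DMSO.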

Read-out in experiment [18]: Plasminogen activator inhibitor-1 (PAI1), SERPINE1 (gene 5054)
Nature of the experiment: BSK_BE3C_PAI1: BioMAP Diversity Plus: BE3C Assay for Plasminogen activator inhibitor-1 (PAI1) Biomarker Activity (AID 2283037). The note with it: primary human bronchial epithelial cells; actives raise or lower the signal. In outline:
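In this multiplexed primary-cell system, bronchial epithelial cells receive test chemical and are sampled at 24 h. PAI-1 is read by ELISA, with DMSO serving as negative control for bidirectional fitting.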

Read-out in experiment [19]: urokinase plasminogen activator (uPA), PLAU (gene 5328)
Nature of the experiment: BSK_BE3C_uPA: BioMAP Diversity Plus: BE3C Assay for urokinase plasminogen activator (uPA) Biomarker Activity (AID 2283038).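 As to outcome: uPA protein level quantified by ELISA in cell cultures; uPA read one day after compound addition.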 The note with it: primary human bronchial epithelial cells; actives raise or lower the signal. In outline: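 ELISA read-out of uPA in human lung primary bronchial epithelial cultures, 24 h post-dosing. Gain or loss of signal fitted bidirectionally relative to DMSO baseline; cytotoxicity checked in parallel cultures via SRB total protein stain.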

Read-out in experiment [20]: Urokinase-type plasminogen activator receptor (uPAR), PLAUR (gene 5329)
Nature of the experiment: BSK_BE3C_uPAR: BioMAP Diversity Plus: BE3C Assay for Urokinase-type plasminogen activator receptor (uPAR) Biomarker Activity (AID 2283039).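 As to outcome: uPAR protein level measured by ELISA on the cells; cells exposed to compound for one day before measurement.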 The note with it: primary human bronchial epithelial cells; actives raise or lower the signal. A digest of the protocol: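 Chemically treated human bronchial epithelial cells (lung primary) are assayed for uPAR by ELISA after 24 h, with data fitted in both directions using DMSO as negative control.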

Chain of human Vitamin D Receptor (VDR), VDR (gene 7421) (P11473 whole entry, looked up, the tested form may be a part): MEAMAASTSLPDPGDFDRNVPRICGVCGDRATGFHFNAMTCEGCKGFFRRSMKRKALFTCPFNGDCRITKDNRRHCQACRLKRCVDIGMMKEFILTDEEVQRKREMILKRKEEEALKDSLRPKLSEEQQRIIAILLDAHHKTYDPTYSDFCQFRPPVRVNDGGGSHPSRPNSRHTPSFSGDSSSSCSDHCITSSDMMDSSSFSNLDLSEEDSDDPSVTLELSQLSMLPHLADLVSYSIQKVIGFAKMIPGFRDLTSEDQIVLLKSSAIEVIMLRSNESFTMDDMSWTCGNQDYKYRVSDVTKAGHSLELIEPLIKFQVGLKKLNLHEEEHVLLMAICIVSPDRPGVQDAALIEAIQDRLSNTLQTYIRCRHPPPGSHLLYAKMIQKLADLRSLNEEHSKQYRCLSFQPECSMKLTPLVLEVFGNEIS

Regarding `CCCCc1oc2ccccc2c1C(=O)c1cc(I)c(OCCN(CC)CC)c(I)c1`, the AC50 in experiment [1] was 17.7 µM (active); in experiment [2], 25.7 µM (active); in experiment [3], 47.5 µM (active); in experiment [4] it was 8.48 µM (active); in experiment [5], 25 µM (active); in [6], 9.65 µM (active). In addition, the AC50 in experiment [7] is 9.72 µM (active); in experiment [8] it was 13.1 µM (active); in experiment [9], 25.4 µM (active); in experiment [11], 15.1 µM (active); in experiment [12] it was 21.2 µM (active); in [13], 15.1 µM (active). For the same molecule, the AC50 in experiment [14] was 19.6 µM (active); in experiment [15], 12 µM (active); in experiment [16] it was 23.3 µM (active); in [17] it was 12.2 µM (active); in [18], 18.8 µM (active); in [19], 20.1 µM (active). The AC50 in [20] is 20.6 µM (active). The outcome in experiment [10] was inactive.

As to `O=C1NS(=O)(=O)c2ccccc21`, the result in experiment [1], in [2], in experiment [4], in [5], in experiment [6] and in [7] was inactive. In addition, the result in experiment [8], in experiment [9], in [10], in experiment [11], in experiment [12] and in [13] was inactive. The result in experiment [14], in [15], in experiment [16], in [17], in experiment [18] and in [19] was inactive. Besides, in experiment [20], the result was inactive. For the same molecule, the AC50 in experiment [7] was 5.01 µM (active).

Take `CN(C)c1ccc(C(=C2C=CC(=[N+](C)C)C=C2)c2ccccc2)cc1`: the AC50 was 0.668 µM (active) in [1]; 0.356 µM (active) in experiment [2]; 0.055 µM (active) in experiment [4]; 0.00948 µM (active) in experiment [6]; 0.0138 µM (active) in [7]; 0.0527 µM (active) in [8]. The AC50 in [9] is 2.72 µM (active); in [11] it was 0.00549 µM (active); in experiment [12] it was 0.0249 µM (active); in experiment [13], 0.0162 µM (active); in experiment [14], 0.016 µM (active); in experiment [15] it was 0.202 µM (active). For the same molecule, the AC50 in experiment [16] is 0.561 µM (active); in experiment [19] it was 0.958 µM (active); in [20], 0.186 µM (active). The call in experiment [3], in experiment [10], in experiment [17] and in experiment [18] was inactive.

With `CC[N+](CC)(CC)Cc1ccccc1`, the result in experiment [1], in experiment [2], in experiment [3], in experiment [4], in [5] and in [6] was inactive. Further, the result in experiment [7], in [8], in [9], in experiment [10], in experiment [11] and in experiment [12] was inactive. Also, the result in [13], in experiment [14], in [15], in experiment [16], in experiment [17] and in experiment [18] was inactive. The outcome in experiment [19] and in [20] was inactive.

As to `C[C@]12CC[C@@H]3c4ccc(O)cc4CC[C@H]3[C@@H]1C[C@@H](O)[C@@H]2O`, the result in experiment [1], in experiment [2], in experiment [3], in experiment [4], in [5] and in [6] was inactive. Besides, the outcome in experiment [7], in experiment [8], in experiment [9], in [10], in [11] and in experiment [12] was inactive. Also, the result in [13], in experiment [14], in experiment [15], in [16], in experiment [17] and in experiment [18] was inactive. Also, the result in experiment [19] and in experiment [20] was inactive.

A word on the AC50: it is the concentration at which the activity in the assay is half-maximal.
